The campaign covered roughly 300,000 compounds. About 5,200 (1.7%) were called active. For the sample, actives were picked, then their nearest neighbours and some compounds at random. Unmarked numbers belong to inactive results.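 Rule for the calls: active = mean replicate activation of at least 50% with a set share of replicates each reaching 50%; inconclusive = only one of those two conditions met; inactive = mean below 50% and too few replicates reaching it.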
Assay: HSF-1 activators, primary screen, NIH3T3-HGL cells, MG132 stress, luminescence, single point (AID 504408);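 note: 0% = median of the neutral control wells and 100% = twice that signal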
Conditions: NIH3T3-HGL HSF-1 luciferase reporter, MG132, 8 h; at 9 µM; active compounds read high

Q: Which activation does the source give for `CCOc1ccc(CN(CCCl)CCCl)cc1C(=O)OC` here?
A: 68.2% (active)

Q: For `COc1ccc(-n2c(-c3ccccc3)nc3ccccc3c2=O)cc1`, which activation is on record?
A: -4.8%

Q: With `CNC(=O)O/N=C(\N)Cc1csc2ccc(Cl)cc12` as the compound, how does the activation read?
A: 27.8%

Q: With `CCCOC(=O)C1C2c3ccccc3C(c3ccccc32)C1C(=O)O` (stereo not given) as the compound, how does the activation read?
A: -7.72%

Q: With `COc1ccc(C2NCc3ccc4c(c3-n3cccc32)OCO4)cc1OC` (stereo not given) as the compound, how does the activation read?
A: 4.67%

Q: Which activation does the source give for `O=C(COC(=O)c1ccccc1)Nc1ccc(Cl)cc1C(=O)c1ccccc1` here?
A: -9.79%

Q: Which activation does the source give for `O=C(O)C1CSC(c2cccnc2)N1` (stereo not given) here?
A: 3.54%

Q: For `COC(=O)C(c1ccccc1)N1CCCCCC1` (stereo not given), which activation is on record?
A: 1.63%

Q: Which activation does the source give for `O=C(O)COc1ccccc1/C=C1\C(=O)NC(=O)N(CCC2=CCCCC2)C1=O` here?
A: 10%

Q: With `O=C(CCN1CCCCC1)NCC(=O)Nc1ccc(Br)cc1C(=O)c1ccccc1` as the compound, how does the activation read?
A: -6.9%

Q: With `O=C(NC(=S)N1C[C@H]2C[C@H](C1)c1cccc(=O)n1C2)c1ccc(F)cc1` as the compound, how does the activation read?
A: -0.361%

Q: Which activation does the source give for `O=C(CSC1c2ccccc2-c2ccccc21)N/N=C/c1ccccc1` here?
A: -4.94%

Q: For `O=C1NC(=O)N(CCc2ccc(F)cc2)C(=O)/C1=C/C=C/c1ccccc1`, which activation is on record?
A: 196% (active)

Q: Which activation does the source give for `O=C1NC(=O)N(Cc2ccco2)C(=O)/C1=C\c1ccc(-c2ccc(F)cc2)o1` here?
A: 14.8%

Q: Which activation does the source give for `CN(C)CC1Oc2ccccc2OC1(O)c1ccccc1` (stereo not given) here?
A: 89.4% (active)

Q: For `C=CCn1c(O)c(/C=N/N2CCOCC2)c(=O)[nH]c1=S`, which activation is on record?
A: 35%

Q: With `CC12CCC3C(CCC4CC(=O)CCC43C)C1CC(=NO)C2=O` (stereo not given) as the compound, how does the activation read?
A: -22.3%

Q: With `COC(=O)N1C(c2ccccc2)C1c1ccccc1` (stereo not given) as the compound, how does the activation read?
A: 50.1% (active)

Q: With `CC[C@H]1CC2CN3CCc4c([nH]c5ccccc45)C(C(=O)OC)(C2)C13` (stereo not given in full) as the compound, how does the activation read?
A: 3.35%

Q: Which activation does the source give for `CCOC(=O)C1SC2(C(F)(F)C(F)F)CC1(O)c1c(c(OC)c3occc3c1OC)O2` (stereo not given) here?
A: -4.08%

Reference: PubChem BioAssay AID504408 (Broad Institute, 2011)
